This is part of a sample that, as a whole, favours compounds with a hit. Of some 79,000 tested, about 15% had one in any assay. Calls of active or inactive are those of the source. No stated cut-off is given here; in the data, active means growth inhibition above about 70%; inactive means the rest.
Tests used:
[1] = NCI Yeast Anticancer Drug Screen. Data for the rad52 strain (AID 147);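 further: 0% = growth of vehicle-treated control cultures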; details: S. cerevisiae rad52 mutant growth inhibition, hits give high values
Procedure, shortened: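 Compounds are applied to a genetically defined yeast strain lacking normal DNA damage repair, and inhibition of growth is expressed relative to cultures given vehicle only.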

[2] = NCI Yeast Anticancer Drug Screen. Data for the wt1 strain (AID 149);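 further: 0% = growth of vehicle-treated wt1 cultures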; details: S. cerevisiae wt1 strain (SPY 50644) growth inhibition, hits give high values
Procedure, shortened: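 The wt1 strain was treated with compounds, and growth was compared with vehicle-treated cultures to give inhibition.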

[3] = NCI Yeast Anticancer Drug Screen. Data for the rad50EPP+ strain (AID 151);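 further: 0% = growth of vehicle-treated control cultures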; details: S. cerevisiae rad50 mutant strain, hits give high values
Procedure, shortened: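 Compounds were applied to the rad50EPP+ yeast strain, which bears a defined DNA repair alteration, and growth inhibition was determined relative to vehicle-treated cultures.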

[4] = NCI Yeast Anticancer Drug Screen. Data for the mgt1 strain (AID 153); details: S. cerevisiae mgt1 mutant growth inhibition, hits give high values
Procedure, shortened: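 Strain: mgt1 yeast, one of a set carrying defined DNA damage repair or cell cycle control alterations. Compound-treated growth compared with vehicle.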

[5] = NCI Yeast Anticancer Drug Screen. Data for the rad50 strain (AID 155);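 further: 0% = growth of vehicle-only cultures of the same strain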; details: S. cerevisiae rad50 strain growth inhibition, hits give high values
Procedure, shortened: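 Cells are treated with compound, grown, and their growth is then scored against vehicle-only cultures of the same repair-deficient yeast strain.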

[6] = NCI Yeast Anticancer Drug Screen. Data for the mec2-1 strain (AID 157); details: S. cerevisiae mec2-1 strain, hits give high values
Procedure, shortened: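 Strain: mec2-1 (DNA repair/cell cycle alteration). Compound exposure, then growth measured; inhibition expressed relative to vehicle.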

[7] = NCI Yeast Anticancer Drug Screen. Data for the rad14 strain (AID 159);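 further: 0% = growth of vehicle-treated control cultures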; details: S. cerevisiae rad14 strain growth inhibition, hits give high values
Procedure, shortened: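 Readout: yeast growth inhibition, referenced to vehicle-only cultures. Strain bears a defined alteration in DNA damage repair.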

[8] = NCI Yeast Anticancer Drug Screen. Data for the sgs1 mgt1 strain (AID 161);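 further: 0% = growth of cultures given vehicle only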; details: S. cerevisiae sgs1 mgt1 strain, hits give high values
Procedure, shortened: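 Read-out: growth inhibition vs vehicle controls. Cells: mutant yeast strain deficient in DNA damage repair.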

[9] = NCI Yeast Anticancer Drug Screen. Data for the CLN2oe strain (AID 163);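 further: 0% = growth of vehicle-only control cultures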; details: S. cerevisiae CLN2oe strain, hits give high values
Procedure, shortened: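 Growth of a genetically modified yeast strain is measured after compound exposure and compared with cultures given vehicle alone.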

[10] = NCI Yeast Anticancer Drug Screen. Data for the cln2 rad14 strain (AID 165);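 further: 0% = growth equal to vehicle treated cultures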; details: S. cerevisiae cln2 rad14 strain, hits give high values
Procedure, shortened: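 Compounds are applied to the cln2 rad14 yeast strain, and growth is then compared with that of vehicle-treated cultures to give inhibition.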

[11] = NCI Yeast Anticancer Drug Screen. Data for the bub3 strain (AID 167); details: S. cerevisiae bub3 mutant strain, hits give high values
Procedure, shortened: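 Part of a panel of yeast mutants defective in DNA damage repair or cell cycle regulation. Each strain is grown with compound, and inhibition is calculated relative to solvent-treated cultures.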

[12] = NCI Yeast Anticancer Drug Screen. Data for the wt2 strain (AID 169);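 further: 0% = growth of vehicle-treated yeast cultures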; details: S. cerevisiae wt2 strain growth inhibition, hits give high values
Procedure, shortened: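 This strain belongs to a panel of yeast strains with defined genetic alterations in DNA damage repair or cell cycle control. Compounds are applied, and growth inhibition is measured against vehicle-treated cultures.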

[13] = NCI Yeast Anticancer Drug Screen. Data for the mlh1 strain (AID 171);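 further: 0% = growth of vehicle-treated control cultures of the same strain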; details: S. cerevisiae mlh1 strain growth inhibition, hits give high values
Procedure, shortened: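 Growth of the mutant yeast strain after compound exposure, expressed as inhibition relative to vehicle-only controls.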

[14] = NCI Yeast Anticancer Drug Screen. Data for the sgs1 strain (AID 173);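 further: 0% = growth of vehicle-only control cultures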; details: S. cerevisiae sgs1 mutant, hits give high values
Procedure, shortened: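 Growth of a yeast strain bearing a defined genetic alteration is measured after compound treatment. Inhibition is expressed relative to vehicle-only controls.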

[15] = NCI Yeast Anticancer Drug Screen. Data for the mlh1 rad18 strain (AID 175); details: S. cerevisiae mlh1 rad18 strain growth inhibition, hits give high values
Procedure, shortened: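 Read-out is yeast growth inhibition, calculated against vehicle-only controls. The compound was applied to a strain engineered with DNA damage repair alterations.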

[16] = NCI Yeast Anticancer Drug Screen. Data for the rad18 strain (AID 177); details: S. cerevisiae rad18 mutant growth inhibition, hits give high values
Procedure, shortened: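 Growth of the mutant yeast strain after compound exposure, normalised to vehicle-only cultures.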

[17] = at 5.0 µM (retest, dose inferred, filed as 0.5)
[18] = at 50.0 µM (retest, dose inferred, filed as 5.0)

Measured: growth inhibition

O=[N+]([O-])/C=C/c1ccc2ccccc2c1
active: [1]; at 3.7 µM 72% | [1]; at 11.0 µM 100% | [1]; at 33.0 µM 100% | [1]; at 100.0 µM 99% | [2]; at 11.0 µM 99% | [2]; at 33.0 µM 100% | [2]; at 100.0 µM 100% | [3]; at 3.7 µM 98% | [3]; at 11.0 µM 99% | [3]; at 33.0 µM 99% | [3]; at 100.0 µM 99% | [4]; at 11.0 µM 100% | [4]; at 33.0 µM 100% | [4]; at 100.0 µM 99% | [5]; at 3.7 µM 95% | [5]; at 11.0 µM 100% | [5]; at 33.0 µM 100% | [5]; [18] 90% | [5]; at 50.0 µM 99.1% | [5]; at 100.0 µM 99% | [6]; at 3.7 µM 89% | [6]; at 11.0 µM 100% | [6]; at 33.0 µM 100% | [6]; [18] 96% | [6]; at 50.0 µM 99.2% | [6]; at 100.0 µM 97% | [7]; at 3.7 µM 71% | [7]; at 11.0 µM 99% | [7]; at 33.0 µM 99% | [7]; at 100.0 µM 100% | [8]; [18] 95% | [8]; at 50.0 µM 99.3% | [9]; at 11.0 µM 99% | [9]; at 33.0 µM 99% | [9]; at 100.0 µM 99% | [10]; [17] 98% | [10]; [18] 93% | [10]; at 50.0 µM 98.2% | [11]; [17] 98% | [11]; at 11.0 µM 99% | [11]; at 33.0 µM 99% | [11]; [18] 94% | [11]; at 50.0 µM 98.8% | [11]; at 100.0 µM 99% | [12]; at 11.0 µM 100% | [12]; at 33.0 µM 100% | [12]; at 100.0 µM 99% | [13]; at 11.0 µM 100% | [13]; at 33.0 µM 100% | [13]; at 100.0 µM 100% | [14]; at 3.7 µM 98% | [14]; at 11.0 µM 100% | [14]; at 33.0 µM 100% | [14]; at 100.0 µM 100% | [15]; [18] 93% | [15]; at 50.0 µM 98.8% | [16]; at 11.0 µM 99% | [16]; at 33.0 µM 100% | [16]; at 100.0 µM 99%
inactive: [1]; at 1.2 µM 28% | [2]; at 1.2 µM -1% | [2]; at 3.7 µM 7% | [3]; at 1.2 µM 67% | [4]; at 1.2 µM -1% | [4]; at 3.7 µM 61% | [5]; at 1.2 µM 33% | [5]; [17] 1% | [6]; at 1.2 µM 2% | [6]; [17] 33% | [7]; at 1.2 µM 11% | [8]; [17] -35% | [9]; at 1.2 µM 4% | [9]; at 3.7 µM 53% | [11]; at 1.2 µM 6% | [11]; at 3.7 µM 61% | [12]; at 1.2 µM -5% | [12]; at 3.7 µM 18% | [13]; at 1.2 µM 1% | [13]; at 3.7 µM 38% | [14]; at 1.2 µM 23% | [15]; [17] -256% | [16]; at 1.2 µM 6% | [16]; at 3.7 µM 48%

Source: PubChem BioAssay (NCI)
